Experimental data reported in PubChem BioAssay (NCI).
“And” between values parts separate entries of the source, which are not always exact repeats. Equal values may be shown once. Compounds without any hit were thinned out: in the full panel of roughly 79,000, 15% have a hit. More than one record can exist for a structure, and the calls need not agree. The source made the active and inactive calls. Rule as the data show it: active = growth inhibition above about 70%; inactive = the rest.

Experiments:
[1] = NCI Yeast Anticancer Drug Screen. Data for the mec2-1 strain (AID 157); conditions: S. cerevisiae mec2-1 strain, stronger effect = higher value
Outline: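 Using mec2-1 yeast: add compound, measure growth, express inhibition versus vehicle-treated cultures.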

[2] = NCI Yeast Anticancer Drug Screen. Data for the rad14 strain (AID 159);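 also: 0% = growth of vehicle-treated control cultures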; conditions: S. cerevisiae rad14 strain growth inhibition, stronger effect = higher value
Outline: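 Here, inhibition of yeast growth was measured after compound exposure, using a strain with a genetic defect in DNA damage repair and vehicle-treated cultures as the reference.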

[3] = NCI Yeast Anticancer Drug Screen. Data for the sgs1 mgt1 strain (AID 161);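 also: 0% = growth of cultures given vehicle only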; conditions: S. cerevisiae sgs1 mgt1 strain, stronger effect = higher value
Outline: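 This yeast growth screen uses a strain with defined DNA-repair lesions; compound-treated growth is compared with vehicle-treated growth.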

[4] = NCI Yeast Anticancer Drug Screen. Data for the CLN2oe strain (AID 163);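 also: 0% = growth of vehicle-only control cultures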; conditions: S. cerevisiae CLN2oe strain, stronger effect = higher value
Outline: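 Whole-cell yeast growth assay. A strain engineered for altered cell-cycle control received compound, and inhibition relative to vehicle-treated cultures was recorded.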

[5] = NCI Yeast Anticancer Drug Screen. Data for the cln2 rad14 strain (AID 165);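 also: 0% = growth equal to vehicle treated cultures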; conditions: S. cerevisiae cln2 rad14 strain, stronger effect = higher value
Outline: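 Yeast strain cln2 rad14, bearing defects in cell cycle control and DNA repair, serves as the test system; values reflect growth inhibition compared with vehicle.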

[6] = NCI Yeast Anticancer Drug Screen. Data for the bub3 strain (AID 167); conditions: S. cerevisiae bub3 mutant strain, stronger effect = higher value
Outline: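 Whole-cell yeast assay. The mutant strain was incubated with compounds, and growth inhibition was determined by comparison with vehicle-treated cells.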

[7] = NCI Yeast Anticancer Drug Screen. Data for the wt2 strain (AID 169);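 also: 0% = growth of vehicle-treated yeast cultures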; conditions: S. cerevisiae wt2 strain growth inhibition, stronger effect = higher value
Outline: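 Treated yeast vs. vehicle-treated yeast: growth inhibition determined.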

[8] = NCI Yeast Anticancer Drug Screen. Data for the mlh1 strain (AID 171);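 also: 0% = growth of vehicle-treated control cultures of the same strain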; conditions: S. cerevisiae mlh1 strain growth inhibition, stronger effect = higher value
Outline: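 A yeast strain with a defined genetic lesion serves as the test organism. Cultures receive compound or vehicle, and growth is measured.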

[9] = NCI Yeast Anticancer Drug Screen. Data for the sgs1 strain (AID 173);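 also: 0% = growth of vehicle-only control cultures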; conditions: S. cerevisiae sgs1 mutant, stronger effect = higher value
Outline: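 A genetically defined yeast mutant is incubated with the test compound, and its growth is compared to that of the same strain given vehicle.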

[10] = NCI Yeast Anticancer Drug Screen. Data for the mlh1 rad18 strain (AID 175); conditions: S. cerevisiae mlh1 rad18 strain growth inhibition, stronger effect = higher value
Outline: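 Steps: expose repair-defective yeast to compound; measure growth; express inhibition against vehicle-treated controls.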

[11] = NCI Yeast Anticancer Drug Screen. Data for the rad18 strain (AID 177); conditions: S. cerevisiae rad18 mutant growth inhibition, stronger effect = higher value
Outline: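 Measured value is growth inhibition of a yeast strain bearing a DNA repair alteration, referenced to vehicle-treated cells.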

[12] = NCI Yeast Anticancer Drug Screen. Data for the rad52 strain (AID 147);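 also: 0% = growth of vehicle-treated control cultures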; conditions: S. cerevisiae rad52 mutant growth inhibition, stronger effect = higher value
Outline: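 Here a repair-compromised yeast strain receives each compound; its growth is then quantified and normalised to vehicle-only controls.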

[13] = NCI Yeast Anticancer Drug Screen. Data for the wt1 strain (AID 149);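 also: 0% = growth of vehicle-treated wt1 cultures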; conditions: S. cerevisiae wt1 strain (SPY 50644) growth inhibition, stronger effect = higher value
Outline: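 Measured: growth of wt1 yeast under compound versus vehicle treatment, reported as inhibition.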

[14] = NCI Yeast Anticancer Drug Screen. Data for the rad50EPP+ strain (AID 151);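 also: 0% = growth of vehicle-treated control cultures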; conditions: S. cerevisiae rad50 mutant strain, stronger effect = higher value
Outline: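 Read-out is yeast growth inhibition relative to vehicle; cells used were the rad50EPP+ strain.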

[15] = NCI Yeast Anticancer Drug Screen. Data for the mgt1 strain (AID 153); conditions: S. cerevisiae mgt1 mutant growth inhibition, stronger effect = higher value
Outline: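 Measured: inhibition of mgt1 yeast growth by compound, normalized to vehicle-treated cultures.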

[16] = NCI Yeast Anticancer Drug Screen. Data for the rad50 strain (AID 155);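 also: 0% = growth of vehicle-only cultures of the same strain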; conditions: S. cerevisiae rad50 strain growth inhibition, stronger effect = higher value
Outline: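 Growth of the mutant yeast was measured after compound exposure and referenced to vehicle-treated cultures.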

[17] = at 5.0 µM (retest, dose inferred, filed as 0.5)
[18] = at 50.0 µM (retest, dose inferred, filed as 5.0)

Measured: growth inhibition

CCN(CC)CCNc1ccc([N+](=O)[O-])c2nc3ccccc3c(N)c12
inactive: [1]; [17] -5% | [1]; at 11.0 µM -11% | [1]; at 33.0 µM -13% | [1]; [18] -2% | [1]; at 50.0 µM 35.2% | [1]; at 100.0 µM 0% | [2]; at 1.2 µM -8% | [2]; at 3.7 µM -19% | [2]; at 11.0 µM -26% | [2]; at 33.0 µM -34% | [2]; at 100.0 µM -8% | [3]; [17] -4% | [3]; [18] 6% | [4]; at 1.2 µM 5% | [4]; at 3.7 µM -7% | [4]; at 11.0 µM -12% | [4]; at 33.0 µM -6% | [4]; at 100.0 µM 4% | [5]; [17] 7% | [5]; [18] 39% | [5]; at 50.0 µM 36.6% | [6]; at 1.2 µM -15% | [6]; at 3.7 µM -40% | [6]; [17] -9% | [6]; at 11.0 µM -21% | [6]; at 33.0 µM -12% | [6]; [18] 20% | [6]; at 50.0 µM 7.35% | [6]; at 100.0 µM -11% | [7]; at 1.2 µM 1% | [7]; at 3.7 µM -1% | [7]; at 11.0 µM -2% | [7]; at 33.0 µM -3% | [7]; at 100.0 µM 2% | [8]; at 1.2 µM -5% | [8]; at 3.7 µM -7% | [8]; at 11.0 µM -9% | [8]; at 33.0 µM -4% | [8]; at 100.0 µM 8% | [9]; at 1.2 µM -4% | [9]; at 3.7 µM 2% | [9]; at 11.0 µM 6% | [9]; at 33.0 µM -2% | [9]; at 100.0 µM 13% | [10]; [17] -28% | [10]; [18] 15% | [11]; at 1.2 µM -6% | [11]; at 3.7 µM -9% | [11]; at 11.0 µM -10% | [11]; at 33.0 µM -8% | [11]; at 100.0 µM -4%
active: [3]; at 50.0 µM 82.1% | [10]; at 50.0 µM 85.2%

COC(=O)/C=C(/C(=O)OC)C(Cl)(Cl)Cl
active: [12]; at 33.0 µM 97% | [12]; at 100.0 µM 100% | [13]; at 33.0 µM 84% | [13]; at 100.0 µM 100% | [14]; at 100.0 µM 84% | [15]; at 100.0 µM 99% | [16]; at 33.0 µM 93% | [16]; [18] 88% | [16]; at 100.0 µM 99% | [1]; [18] 96% | [1]; at 100.0 µM 98% | [2]; at 33.0 µM 96% | [2]; at 100.0 µM 100% | [3]; [18] 97% | [3]; at 50.0 µM 79.9% | [4]; at 100.0 µM 99% | [5]; [18] 95% | [6]; at 33.0 µM 81% | [6]; [18] 94% | [6]; at 100.0 µM 100% | [7]; at 33.0 µM 99% | [7]; at 100.0 µM 100% | [8]; at 33.0 µM 84% | [8]; at 100.0 µM 99% | [9]; at 33.0 µM 97% | [9]; at 100.0 µM 100% | [10]; [17] 70% | [10]; [18] 97%
inactive: [12]; at 1.2 µM -32% | [12]; at 3.7 µM 7% | [12]; at 11.0 µM 47% | [13]; at 1.2 µM -1% | [13]; at 3.7 µM 4% | [13]; at 11.0 µM 34% | [14]; at 1.2 µM 4% | [14]; at 3.7 µM -9% | [14]; at 11.0 µM 24% | [14]; at 33.0 µM 61% | [15]; at 1.2 µM 3% | [15]; at 3.7 µM -3% | [15]; at 11.0 µM 5% | [15]; at 33.0 µM 59% | [16]; at 1.2 µM 1% | [16]; at 3.7 µM 4% | [16]; [17] 14% | [16]; at 11.0 µM 33% | [16]; at 50.0 µM 44.8% | [1]; at 1.2 µM 2% | [1]; at 3.7 µM 2% | [1]; [17] 7% | [1]; at 11.0 µM 6% | [1]; at 33.0 µM 44% | [1]; at 50.0 µM 22.1% | [2]; at 1.2 µM 6% | [2]; at 3.7 µM 18% | [2]; at 11.0 µM 64% | [3]; [17] 23% | [4]; at 1.2 µM -5% | [4]; at 3.7 µM -3% | [4]; at 11.0 µM 2% | [4]; at 33.0 µM 45% | [5]; [17] 9% | [5]; at 50.0 µM 67.5% | [6]; at 1.2 µM -4% | [6]; at 3.7 µM 6% | [6]; [17] -3% | [6]; at 11.0 µM 23% | [6]; at 50.0 µM -0.7% | [7]; at 1.2 µM -1% | [7]; at 3.7 µM 8% | [7]; at 11.0 µM 33% | [8]; at 1.2 µM -3% | [8]; at 3.7 µM 2% | [8]; at 11.0 µM 5% | [9]; at 1.2 µM 6% | [9]; at 3.7 µM 14% | [9]; at 11.0 µM 69% | [10]; at 50.0 µM 40.9%

O=C1Nc2ccccc2/C1=C/c1ccccc1
57.1% (inactive) and 96.2% (active): [3]; at 50.0 µM
active: [12]; at 100.0 µM 80% | [15]; at 100.0 µM 71% | [16]; at 50.0 µM 81.6% and 98% | [16]; at 100.0 µM 82% | [2]; at 100.0 µM 73% | [7]; at 100.0 µM 88% | [8]; at 100.0 µM 81% | [9]; at 100.0 µM 84% | [11]; at 100.0 µM 86%
66.6% (inactive) and 97.2% (active): [1]; at 50.0 µM
inactive: [12]; at 1.2 µM -2% | [12]; at 3.7 µM -1% | [12]; at 11.0 µM 7% | [12]; at 33.0 µM 37% | [13]; at 1.2 µM -1% | [13]; at 3.7 µM -2% | [13]; at 11.0 µM 0% | [13]; at 33.0 µM 6% | [13]; at 100.0 µM 34% | [14]; at 1.2 µM 0% | [14]; at 3.7 µM 1% | [14]; at 11.0 µM 10% | [14]; at 33.0 µM 35% | [14]; at 100.0 µM 53% | [15]; at 1.2 µM -6% | [15]; at 3.7 µM -22% | [15]; at 11.0 µM -8% | [15]; at 33.0 µM 17% | [16]; at 1.2 µM -3% | [16]; at 3.7 µM 1% | [16]; [17] -113% and -24% | [16]; at 11.0 µM 3% | [16]; at 33.0 µM 39% | [16]; [18] -9% and 10% | [1]; at 1.2 µM -3% | [1]; at 3.7 µM -5% | [1]; [17] -53% and -11% | [1]; at 11.0 µM -8% | [1]; at 33.0 µM 4% | [1]; [18] -56% and 30% | [1]; at 100.0 µM 51% | [2]; at 1.2 µM -4% | [2]; at 3.7 µM 6% | [2]; at 11.0 µM -2% | [2]; at 33.0 µM 14% | [3]; [17] -69% and -10% | [3]; [18] -52% and 29% | [4]; at 1.2 µM -9% | [4]; at 3.7 µM -9% | [4]; at 11.0 µM -12% | [4]; at 33.0 µM -1% | [4]; at 100.0 µM 17% | [5]; [17] -67% and -49% | [5]; [18] -83% and -8% | [6]; at 1.2 µM -9% | [6]; at 3.7 µM -14% | [6]; [17] -46% and -21% | [6]; at 11.0 µM -5% | [6]; at 33.0 µM 9% | [6]; [18] -62% and 22% | [6]; at 100.0 µM 51% | [7]; at 1.2 µM -3% | [7]; at 3.7 µM -3% | [7]; at 11.0 µM 2% | [7]; at 33.0 µM 35% | [8]; at 1.2 µM -5% | [8]; at 3.7 µM 10% | [8]; at 11.0 µM -5% | [8]; at 33.0 µM 30% | [9]; at 1.2 µM 0% | [9]; at 3.7 µM 2% | [9]; at 11.0 µM 10% | [9]; at 33.0 µM 47% | [10]; [17] -122% and -22% | [10]; [18] -79% and 51% | [11]; at 1.2 µM 0% | [11]; at 3.7 µM -1% | [11]; at 11.0 µM 8% | [11]; at 33.0 µM 52%
-40.7% (inactive) and 70.8% (active): [5]; at 50.0 µM
63.5% (inactive) and 96.8% (active): [10]; at 50.0 µM
15.8% (inactive) and 98% (active): [6]; at 50.0 µM
